In PubChem BioAssay (NCATS):
Results filed as inconclusive are left out. Entries that show only a call come without a potency. Values without a mark were called inactive. Active and inactive are the calls of the source. Calls follow the shape of the dose curve; as a rule, active = well fitted curve in the direction sought with a large enough effect; inconclusive = small, poorly fitted or top-dose-only effect, or another doubt; inactive = no such curve, though single readings can be large; an effect the other way counts as inactive or inconclusive.

Experiments:
[1] = system: Zika virus NS2B-NS3 protease; test: Primary screen GU AMC qHTS for Zika virus inhibitors (AID 1347154); also: nearly all actives have a fitted effect of over 70% in size
Method in brief: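 Fluorogenic AMC-substrate cleavage by noncovalent NS2B-NS3 protease complex (25 nM, pH 8.0 Tris buffer with Tween 20) followed for 15 minutes at room temperature (~20% conversion). Percent inhibition from ex340/em450 signal change, fitted by 4-parameter Hill equation.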

[2] = system: Zika virus NS2B-NS3 protease (unlinked complex); test: Primary screen GU Rhodamine qHTS for Zika virus inhibitors: Unlinked NS2B-NS3 protease assay (AID 1347159); also: nearly all actives have a fitted effect of over 60% in size
Method in brief: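 Noncovalent NS2B hydrophilic domain–NS3 protease domain complex (25 nM) preincubated 15 min at room temperature with compounds (up to 114 microM) in 10 mM Tris-HCl pH 8.0, 0.01% Tween 20; 1.5 microM Rhodamine110 substrate added, fluorescence change over 15 min fitted to Hill equation.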

[3] = Confirmatory screen GU Rhodamine qHTS for Zika virus inhibitors qHTS (AID 1347157); settings: purified enzyme assay, Rhodamine110 substrate fluorescence, 15 min; also: potency is read from the fitted curve at half-maximal effect; nearly all actives have a fitted effect of over 70% in size
Method in brief: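 A qHTS format was used, with compound concentrations ranging up to 114 microM. Each compound was preincubated with 25 nM NS2B-NS3 protease, and the substrate was then added at 1.5 microM. Curves were fitted with a 4-parameter Hill model.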

CCCCOc1cc(C(=O)OCCN(CC)CC)ccc1N
Potency [1]: inactive
Potency [2]: inactive

C[C@@H]1CN(c2c(F)c(F)c3c(=O)c(C(=O)O)cn(C4CC4)c3c2F)C[C@H](C)N1
activity change, negative = inhibition [2]: -12.9% [at 19.1 µM]

CC(C)(C)[C@]1(O)CCN2C[C@H]3c4ccccc4CCc4cccc(c43)[C@@H]2C1
Potency [1]: inactive

CC1(C)OC(=O)NC1=O
Potency [1]: inactive

O=c1[nH]cnc2c1ncn2[C@@H]1O[C@H](CO)[C@@H](O)[C@H]1O
Potency [1]: inactive
Potency [2]: inactive

c1ccc(CN(CC2=NCCN2)c2ccccc2)cc1
Potency [1]: inactive
Potency [2]: inactive

COc1cc(C)c(Cc2cnc(N)nc2N)cc1OC
Potency [1]: inactive

CC1(C)Oc2ccc(C#N)cc2[C@@H](N2CCCC2=O)[C@@H]1O
Potency [1]: inactive

O=C(CCCN1CCN(c2ccccn2)CC1)c1ccc(F)cc1
Potency [1]: inactive
Potency [2]: inactive

CCCCOC(=O)c1ccc(O)cc1
Potency [1]: inactive

CN1CCOC(c2ccccc2)c2ccccc2C1 (stereo unspecified)
Potency [1]: inactive
Potency [2]: inactive

CCN(CC)C(=O)Nc1ccc(OCC(O)CNC(C)(C)C)c(C(C)=O)c1 (stereo unspecified)
Potency [1]: inactive
Potency [2]: inactive

OCC(O)CN1CCN(c2ccccc2)CC1 (stereo unspecified)
Potency [1]: inactive
Potency [2]: inactive

CC(C)(C)NCC(O)COc1ccc(NC(=O)NC2CCCCC2)cc1 (stereo unspecified)
Potency [1]: inactive

CS(=O)(=O)c1ccc([C@@H](O)[C@@H](CF)NC(=O)C(Cl)Cl)cc1
Potency [1]: inactive
Potency [2]: inactive

NS(=O)(=O)c1cc2c(cc1C(F)(F)F)NC(Cc1ccccc1)NS2(=O)=O (stereo unspecified)
Potency [1]: inactive

COc1ccc2c(c1)C(=O)N(CCc1ccc(S(=O)(=O)NC(=O)NC3CCCCC3)cc1)C(=O)C2(C)C
Potency [3]: 27.8 µM (active)
Potency [2]: inactive
